SRC1 TRFRET art: counter-screen for PPARgamma SRC-1 recruitment agonists: TR-FRET artefact | TR-FRET detection artefact counter-screen, emission ratio; stronger effect = higher value | TR-FRET ratio at 8 µM | hit rate 0.34% among 99,000 | AID 1051; in the data active = TR-FRET ratio above about 2300
PPARg SRC-3 ag: PPARgamma-driven SRC-3 recruitment agonism; hit rate 0.26% among 200,000; activation, % at 8 µM; biochemical PPARgamma/SRC-3 coactivator recruitment assay; AID 731; in the data active = activation above about 23%;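 also: 0% = DMSO and 100% = reference agonist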
Target sequence (P37231 whole entry, looked up): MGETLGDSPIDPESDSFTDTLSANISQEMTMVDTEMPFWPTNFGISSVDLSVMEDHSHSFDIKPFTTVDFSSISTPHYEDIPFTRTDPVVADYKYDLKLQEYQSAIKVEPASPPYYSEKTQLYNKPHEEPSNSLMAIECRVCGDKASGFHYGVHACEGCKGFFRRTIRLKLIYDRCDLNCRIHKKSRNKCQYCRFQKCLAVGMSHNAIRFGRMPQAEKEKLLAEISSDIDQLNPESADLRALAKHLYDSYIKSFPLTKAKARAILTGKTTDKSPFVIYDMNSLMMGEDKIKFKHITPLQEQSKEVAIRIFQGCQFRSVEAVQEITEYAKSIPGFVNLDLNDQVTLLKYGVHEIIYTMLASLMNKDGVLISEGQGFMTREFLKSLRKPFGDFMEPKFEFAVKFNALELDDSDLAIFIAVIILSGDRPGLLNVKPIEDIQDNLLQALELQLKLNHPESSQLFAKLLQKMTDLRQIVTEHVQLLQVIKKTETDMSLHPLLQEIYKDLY
PPARg SRC2 recr: promotes SRC-2 coactivator recruitment by human PPARgamma. PPARgamma LBD-SRC-2 recruitment, biochemical. hit rate 0.34% among 200,000. activation, % at 8 µM. P37231; in the data active = activation above about 22%;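 also: 0% = vehicle and 100% = reference agonist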
SRC3 TRFRET art: counter-screen for PPARgamma SRC-3 recruitment agonists: TR-FRET artefact; PPARgamma/SRC-3 format; stronger effect = higher value; TR-FRET ratio at 8 µM; hit rate 0.39% among 99,000; AID 1048
PPARg SRC1 recr: agonists of human PPARgamma SRC-1 coactivator recruitment | hit rate 0.41% among 200,000 | activation, % at 8 µM | P37231 | PPARgamma-SRC-1 coactivator recruitment biochemical assay; in the data active = activation above about 19%;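 also: 0% = DMSO and 100% = reference agonist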
TR-FRET SRC-2 ct: TR-FRET artefact, counter-screen to PPARgamma/SRC-2 agonist assay; TR-FRET ratio at 8 µM; hit rate 0.4% among 200,000; stronger effect = higher value
* marks the source's active call; other numbers are inactive results; · = no result shown. The list is not random: actives were taken first. Their share in the collection is about 0.9%. Rule as the data show it, unless noted: active = TR-FRET ratio above about 2000; inactive = the rest.

SMILES	SRC1 TRFRET art	PPARg SRC-3 ag	PPARg SRC2 recr	SRC3 TRFRET art	PPARg SRC1 recr	TR-FRET SRC-2 ct
Cc1cc2nc(-c3ccc(SCC(=O)N4CCc5ccccc54)nc3)[nH]c2cc1C	·	8	-1	·	0	2115*
COc1ccc(C)cc1-n1nnnc1SCC(=O)c1ccc2c(c1)OCCO2	·	-1	6	·	-9	3766*
CCc1ccc(NC(=O)CC2C(=O)N(c3cccc(C)c3)C(=O)N2C2CC2)cc1 (configuration not stated)	1594	3	2	1547	-4	1383
COc1ccc(-c2cc(-c3ccccc3)c(C#N)c(SCC(=O)Nc3ncc(C)s3)n2)cc1	2146	8	6	2402*	3	1634
O=C(Nn1c(-c2ccccc2)nc2ccccc2c1=O)c1ccco1	·	3	5	·	8	1556
CCOCc1nnc(NC(=O)c2cc(OC)c(OC)c(OC)c2)s1	1597	1	0	1632	-5	1397
CCc1nn(CC(=O)NCCCN(CC)Cc2ccccc2)c(=O)c2cc3sccc3n12	·	-6	3	·	-4	2044*
Cc1cccc(NC(=O)c2cc(-c3ccc(C)s3)nc3ccccc23)n1	2018	3	7	2191*	13	2007*
COc1ccc(NC(=O)c2c(C(F)(F)F)nn(C)c2SCc2ccccc2Cl)cc1	·	9	7	·	6	1705
CCOC(=O)C1(CCc2ccccc2)CCN(C(=O)Cc2nonc2C)CC1	1772	-3	13	1567	-2	1547
O=c1cnnc(SCc2ccc([N+](=O)[O-])cc2)[nH]1	1538	73*	45*	1609	79*	1688
CCN(C(=O)c1cccs1)c1nc(-c2ccc(OC)cc2)cs1	2224	0	6	2437*	6	1836
CC(C)c1ccc(CNc2c([N+](=O)[O-])c(=O)oc3ccccc23)cc1	1914	7	9	1531	6	1865
C#CCn1c(=NC(=O)c2cc(Cl)sc2Cl)sc2cc(S(N)(=O)=O)ccc21	2299	6	0	2182*	9	2016*
CN1/C(=C\C(=O)Nc2ccc(Cl)cc2)C(C)(C)c2ccccc21	1653	-5	4	1551	0	1427
O=C1CCCN1CCC1CCN(C(=S)Nc2ccc(F)cc2)CC1	·	15	22*	·	-1	1700
Cc1nc2ccc(NC(=O)c3cc(S(=O)(=O)N(C)c4ccccc4)ccc3Cl)cc2s1	1567	3	-3	1598	-4	1528
O=C1NC2(CCCC2)N=C1c1ccc(Cl)cc1	·	-8	-2	·	4	1415
OCCN1CCN(CCCc2c3c(cc4c2CCC4)CCC3)CC1	1682	-3	-5	1500	-7	1576
Cc1ccc(-c2cc(-c3ccccc3)c(C#N)c(N)n2)o1	·	-4	5	·	8	1836
COc1ccc(-n2nnnc2SCC(=O)c2cc3ccccc3o2)cc1	·	2	1	·	7	2072*
Cc1cnc(N)c2c(=O)oc3ccccc3c12	·	7	5	·	1	2018*
Clc1cccc2sc(N3CCN(c4ccccc4)CC3)nc12	2030	-1	28*	1618	1	1671
O=C(Cn1cnc2c(nnn2Cc2ccccc2F)c1=O)N1CCN(c2ccccc2)CC1	·	2	1	·	-4	1480
Cc1ccc(Sc2cnn(-c3ccccc3)c(=O)c2Cl)cc1	·	7	19	·	9	2023*
SMILES	SRC1 TRFRET art	PPARg SRC-3 ag	PPARg SRC2 recr	SRC3 TRFRET art	PPARg SRC1 recr	TR-FRET SRC-2 ct
CN1c2ccsc2/C(=N/NC(=O)c2c(F)cccc2F)CS1(=O)=O	·	0	13	·	7	1571
CCOc1ccc(-c2csc(NNC3=NCCCCC3)n2)cc1	2430*	5	5	1370	23*	1444
CC(C)N(C(=O)CSc1nn2c(=O)c(C(C)(C)C)nnc2s1)c1ccccc1	·	0	-6	·	0	1419
Cc1cc(=O)[nH]c(N/N=C/c2sccc2C)n1	1872	3	9	1636	7	1625
COc1cc(OC)cc(-n2nnnc2SCC(=O)Nc2ccc(C(C)=O)cc2)c1	·	-1	7	·	51*	1477
COc1ccc(C2CC(c3ccccc3)=NN2C(=S)Nc2ccccc2)cc1 (configuration not stated)	2274	14	22	2233*	14	2014*
CC(=O)Nc1cccc(NC(=O)c2ccc(C)c([N+](=O)[O-])c2)c1	2324*	3	5	1862	9	1815
O=C(O)CCCC(=O)Nc1cc([N+](=O)[O-])ccc1O	1819	5	2	1851	22*	1558
Cc1nn(CCCC(=O)Nc2c(F)cc(F)cc2Br)c(C)c1[N+](=O)[O-]	1889	0	8	1736	2	1591
Cc1cc(C)c2nc(SCC(=O)Nc3ccc(S(=O)(=O)N4CCCC4)cc3)c(C)cc2c1	·	8	2	·	9	1973*
[O-]/C(=C(\C(=S)Nc1ccccc1F)[n+]1ccccc1)c1ccc(-c2ccccc2)cc1	2348*	1	9	1857	1	1913
O=C(COC(=O)C1CCN(S(=O)(=O)c2cccs2)CC1)c1cc2ccccc2o1	·	0	7	·	-3	2135*
CC(=O)Nc1nc(C)c(C(C)=O)s1	·	20	7	·	5	1792
COc1ccc(CCCc2n[nH]c(=S)o2)cc1	1887	-1	-2	1430	7	2009*
COc1cccc(NC(=S)NCc2ccc3c(c2)cc(C)n3C)c1	2579*	0	-1	2011	3	1922
CCCCN(CC)CCCNC(=O)CC1Nc2ccccc2NC1=O (configuration not stated)	·	13	22*	·	11	1542
CCOc1ccc(/C=N/n2cc(-c3ccccc3)[nH]c2=S)cc1	1892	10	3	1762	24*	1503
COc1cccc(-c2nn(-c3ccccc3)cc2C(=O)OCC(=O)Nc2ncc(Cl)cc2Cl)c1	2559*	0	11	3059*	8	2626*
COc1ccccc1N(CC(=O)NCC1CCCO1)C(=O)CCC(=O)Nc1nccs1 (configuration not stated)	·	-8	25*	·	-2	1704
COc1cc(NC(=S)N2CCc3ccccc3C2)cc(OC)c1	1883	6	6	1512	3	1519
COc1cc(OC)cc(-c2nnc(SCC(=O)N(Cc3ccccc3)C(C)(C)C)o2)c1	·	5	23*	·	17	1712
Cc1nc(SCc2nc3ccccc3[nH]2)c2oc3ccccc3c2n1	·	-10	3	·	3	1383
COc1ccc(S(=O)(=O)N2CCC(N3CCN(Cc4ccccc4)CC3)CC2)cc1	1599	-4	-3	1572	-3	1489
